Among the data in PubChem BioAssay AID588391 (Broad Institute, 2011) are inhibition values, retold here.

Out of some 350,000 compounds screened, about 180 (0.051%) were called active. This is one part of a sample in which actives are shown more often than they occur. A number with no mark means an inactive call.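 Rule for the calls: active = mean inhibition across replicates of 30% or more, whatever share of single replicates reach that level; inconclusive = mean inhibition below 30% while every single replicate reaches 30%; inactive = the rest.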

In this assay the target is Protein disulfide-isomerase (Homo sapiens) (UniProt P07237). Description: blockers of PDI-driven insulin aggregation – biochemical, turbidity, single point, plate reader, primary screen (AID 588391).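 Note: absorbance from insulin aggregation driven by PDI reduction with DTT.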 Particulars: A650, 90 min, at 10 µM, hits give high values.
Sequence of Protein disulfide-isomerase (Homo sapiens) (P07237 whole entry, looked up): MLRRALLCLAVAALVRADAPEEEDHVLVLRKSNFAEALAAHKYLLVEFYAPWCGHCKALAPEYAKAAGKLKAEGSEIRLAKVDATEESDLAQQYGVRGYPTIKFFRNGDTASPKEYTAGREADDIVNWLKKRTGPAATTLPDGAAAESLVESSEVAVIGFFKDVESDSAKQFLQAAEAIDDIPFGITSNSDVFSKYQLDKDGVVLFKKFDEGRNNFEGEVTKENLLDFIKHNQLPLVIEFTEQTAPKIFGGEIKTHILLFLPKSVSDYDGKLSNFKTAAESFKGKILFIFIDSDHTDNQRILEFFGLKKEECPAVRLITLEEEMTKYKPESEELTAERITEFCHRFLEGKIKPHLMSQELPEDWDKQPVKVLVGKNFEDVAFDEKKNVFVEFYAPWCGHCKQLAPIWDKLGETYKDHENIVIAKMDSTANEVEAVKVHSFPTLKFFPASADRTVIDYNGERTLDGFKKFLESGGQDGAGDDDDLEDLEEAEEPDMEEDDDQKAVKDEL
With `CSc1ccc(CNC(=O)C2(C)CCCN2C)cc1` (stereo unspecified), the inhibition was -9.77%.
Consider `Cc1cccn2c(CN(C)C3CCCc4ccccc43)c(C(=O)N3CCOCC3)nc12` (stereo unspecified), for which the inhibition was 36.6% (active).
As to `Cc1cc(C)n2nc(C(=O)NC(C)(C)C)nc2n1`, the inhibition was 0.598%.
`CCOC(=O)C1CCCN(C(=O)c2ccc(N(C)C)cc2)CC1` (stereo unspecified): the inhibition was -4.95%.
In the case of `Cc1nc2c(OCc3ccc(Cl)cc3Cl)cccn2c1N(C)CC1CC1`, the inhibition was -3.07%.
As for `COc1ccc(-c2ccc(C(=O)NCCN3CCOCC3)c3occc23)c(C)c1`, the inhibition was 0.104%.
To `Cc1ccc(-c2cnc(C(O)c3cc(Cl)cc(Cl)c3)[nH]2)cc1` (stereo unspecified) belongs -2.73%; to `COc1ccc(NC(=O)C2(C)Cc3c(-c4cccc(NC(C)=O)c4)ccnc3O2)cc1` (stereo unspecified), -2.98%; to `CCc1nc2ccc(C(=O)N(C)CCN(C)C)cn2c1N(CC)CCOC`, 12.7%.
Turning to `CCc1nc2c(OCc3ccc(Cl)cc3Cl)cccn2c1N(C)C(=O)C(C)C`, the inhibition was 1.84%.
To `CCOC(=O)c1ccccc1NC(=O)COC(=O)C(Cc1c[nH]c2ccccc12)NC(C)=O` (stereo unspecified) belongs 5.96%; to `COc1ccc(-c2cc(NC=O)c3ncc(-c4cc(OC)c(OC)c(OC)c4)n3c2)c(OC)c1`, 2.23%; to `CCCNC(=O)C1(C)CCCN(C(=O)c2oc3ccccc3c2C)C1` (stereo unspecified), 10.4%.
For the compound `COc1ccc(-c2ccc(C(=O)NC(C)C)c3occc23)c(C)c1`, the inhibition was -1.92%.
Regarding `CCOC(=O)c1c(-c2ccccc2)oc2cc(Br)c(O)cc12`, the inhibition was 36.3% (active).
In the case of `CCc1nc2ccc(C(=O)Nc3cc(-c4ccccc4)ccc3OC)cn2c1N(CC)CC(=O)N(C)C`, the inhibition was -5.43%.
As for `CNc1cnc(-c2cc(OC)c(OC)c(OC)c2)cn1`, the inhibition was -1.94%.
Consider `O=CNc1cc(-c2ccc(C(=O)N3CCOCC3)cc2)cn2c(-c3ccc(F)cc3)cnc12`, for which the inhibition was -18.3%.
To `Cc1ccccc1-c1csc(C(O)c2cccc(Cl)c2)n1` (stereo unspecified) belongs 4.37%; to `CC(O)(c1cccc(F)c1)c1nc(-c2ccc3c(c2)OCO3)cs1` (stereo unspecified), 0.825%.
To `CC(=O)Nc1cccc(-c2cc(NC=O)c3ncc(-c4ccc(F)c(Cl)c4)n3c2)c1` belongs -0.607%; to `OC(c1cc(Cl)cc(Cl)c1)c1ncc(-c2ccccc2C(F)(F)F)[nH]1` (stereo unspecified), -0.656%; to `CC1(C(=O)NS(=O)(=O)c2cccc(F)c2)CCN1C(=O)Cc1cc(F)ccc1F` (stereo unspecified), 9.62%.
On to `CCCCN(C=O)c1c(CC)nc2c(OCCC3CCCCC3)cccn12`, for which the inhibition is -6.94%.
As to `CN1CCN(C(=O)c2ccc(-c3cc4nc(NCc5cccnc5)n(C)c(=O)c4s3)cc2)CC1`, the inhibition is 16.2%.
To `COc1ccc(NC(=O)C2(C)Cc3c(-c4cccc(NC(C)=O)c4)ccnc3O2)cc1OC` (stereo unspecified) belongs -9.6%.
Regarding `COc1cncc(-c2cnc3sc(NCCc4ccccn4)nn23)c1`, the inhibition is -1.86%.
In the case of `O=C(NCc1cccnc1)c1cc(C2CCCCN2C(=O)CCc2ccccc2)on1` (stereo unspecified), the inhibition is 3.32%.
Turning to `COc1cc(F)ccc1-c1cc(C(=O)NCC2CCCCC2)[nH]n1`, the inhibition is 25%.
With `CC(=O)Nc1cc(-c2ccc(N3CCN(C)CC3)cc2)cn2c(-c3ccc(F)cc3)cnc12`, the inhibition was 0.066%.
For the compound `OC(c1ccccc1)c1nc(-c2cnc3ccccc3c2)cs1` (stereo unspecified), the inhibition was 4.04%.
As for `COc1ccc(-c2coc3c(C(=O)NC(C)C)cccc23)c(C)c1`, the inhibition is -1.08%.
On to `CCOC(=O)c1c(-c2ccccc2)oc2cc(Br)c(O)c(C=O)c12`, for which the inhibition was 6.15%.
Consider `CCCC(=O)N1CCC1(C)C(=O)Nc1ccc(-n2cncn2)cc1` (stereo unspecified), for which the inhibition was 4.25%.
For `CC(C)(C)c1ccc(/C=C2\SC(=O)N=C2N)cc1`, the inhibition is 7.63%.
With `CC(=O)Nc1cccc(-c2cc3nc(NCc4cccnc4)n(C)c(=O)c3s2)c1` the figure was -1.23%; with `OCCN1CCN(c2ncnc3c2ncn3[C@H]2CN(Cc3ccco3)C[C@@H](CO)O2)CC1`, -4.02%.
In the case of `CCOC(=O)c1c(NC(C)=O)sc2c(O)c(Br)ccc12`, the inhibition is 3.13%.
For `O=C(NCc1ccc(F)cc1)c1cc(C2CCCCN2C(=O)c2cccs2)on1` (stereo unspecified), the inhibition was -0.163%.
Consider `OC[C@@H]1CN(Cc2ccc(-c3ccccc3)cc2)C[C@H](n2cnc3c(NC4CCCC4)ncnc32)O1`, for which the inhibition is -2.96%.
In the case of `CCOC(=O)c1c(CN(C)C)n(-c2ccccc2)c2cc(Br)c(O)cc12`, the inhibition is 39.9% (active).
On to `CCOCCC(=O)Nc1ccc2c(c1)c(=O)n(C)n2-c1ccc2ccccc2c1`, for which the inhibition was -6.74%.
As for `O=C(NCc1cccnc1)c1ccc2nc([C@@H]3O[C@H](CO)[C@H](O)[C@H](O)[C@H]3O)[nH]c2c1`, the inhibition was -7.99%.
Take `CC(C)NC(=O)C1(C)CCCCCN1C(=O)c1ccc(-c2ccccc2)cc1` (stereo unspecified): the inhibition was 0.373%.
To `Nc1nc(CSc2nnnn2-c2ccccc2)nc(Nc2ccccc2)n1` belongs -5.2%; to `COc1cccc(CNc2nc(NCc3cccs3)nc3ccsc23)c1`, -1.8%.
Turning to `CCc1nc2c(OCCOc3ccccc3)cccn2c1N(C=O)Cc1ccc(OC)cc1`, the inhibition was 3.19%.
Consider `NC1=NC(=O)S/C1=C\c1ccc(O)cc1`, for which the inhibition is 43.5% (active).
Consider `CCc1ccc(OC2(C)CCN(CCOc3ccc(C)cc3)C2)cc1` (stereo unspecified), for which the inhibition was -1.04%.
Regarding `OC[C@@H]1CN(Cc2ccncc2)C[C@H](n2cnc3c(N4CCN(c5ccccc5)CC4)ncnc32)O1`, the inhibition was -1.41%.
As for `Cc1cccnc1C(NC(=O)C1CCN(Cc2ccc(Cl)c(Cl)c2)CC1)c1ccc(Cl)cc1` (stereo unspecified), the inhibition is -20.8%.
For the compound `COCCNC(=O)C1(C)CCCN(Cc2cccc(F)c2)C1` (stereo unspecified), the inhibition was 1.38%.
As for `CCC(=O)N1CCC(C)(C(=O)Nc2cc(OC)c(OC)c(OC)c2)C1` (stereo unspecified), the inhibition was -1.21%.
In the case of `CC1(Oc2ccc(Cl)cc2)CCN(Cc2csc3ccccc23)C1` (stereo unspecified), the inhibition was -0.538%.
As for `COc1ccc(C2CC(c3cccc(OC)c3)=NN2c2ccc(S(N)(=O)=O)cc2)cc1` (stereo unspecified), the inhibition is -2.45%.
`O=C1N=C(N2CCc3ccccc3C2)S/C1=C\c1ccc(O)cc1`: the inhibition is -5.75%.
On to `CC1(C(=O)NCc2ccc3c(c2)OCO3)CCN1C(=O)Cc1cccs1` (stereo unspecified), for which the inhibition was -7.14%.
As to `CC(=O)NN=C(C)c1ccc(NC(=O)C2CC2)cc1`, the inhibition is 11.5%.
With `O=C(NC(c1ccc(-c2ccccc2)cc1)c1cnccn1)C1CCN(CCOc2ccc(Cl)cc2Cl)CC1` (stereo unspecified) the figure was 4.84%.
To `CCCNC(=O)c1cc(C2CCCCN2S(=O)(=O)c2cn(C)cn2)on1` (stereo unspecified) belongs -5.28%; to `O=C(c1cc(C2CCCCN2S(=O)(=O)c2ccccc2)on1)N1CCOCC1` (stereo unspecified), -7.54%.
`O=C(NC(c1ccc(Cl)cc1)c1cnccn1)C1CCN(Cc2ccc(Cl)cc2)CC1` (stereo unspecified): the inhibition is -28.5%.
With `CCCC/C=C/c1cccc2nncn12`, the inhibition was 15.4%.
For the compound `CN(C)c1ccc(/C=C/C(=O)c2ccc(O)cc2)cc1[N+](=O)[O-]`, the inhibition is 62.9% (active).
In the case of `CC(C)Nc1nc(NCCOc2ccccc2Cl)c2sccc2n1`, the inhibition is 0.492%.
Regarding `CC1(C(=O)NS(=O)(=O)c2cccc(F)c2)CCN1C(=O)c1cccc2ccccc12` (stereo unspecified), the inhibition was -12.2%.

A word on the inhibition: it is the change of the read-out against control, counted positive when it falls.
